Data as given in PubChem BioAssay.
Activity calls are given as the source filed them.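 How the source made its calls, unless noted: active means primary screen active and over 50% activation in each of two duplicate runs; inactive means the rest.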

System: TRPC4 beta (transient receptor potential cation channel C4), mouse
Test: activators of mouse TRPC4 channel, confirmation, cell-based, Fluo4 calcium, HEK293 TRPC4beta/mu-opioid, duplicates, 10 µM (AID 2426;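 active means fluorescence ratio normalized to control raised more than 50% in primary screen plus both repeat runs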)
Settings: Fluo4 calcium fluorescence, at 10 µM

outcome, inactive:
CC1CCCN1CC#CC(O)(c1ccccc1)c1ccccc1 (centres undefined)
CCOC(=O)c1c(N)sc(C(O)(C(F)(F)F)C(F)(F)F)c1-c1ccccc1
CCCCN(Cc1ccccc1)C(=O)C1CCN(Cc2sccc2C)CC1
CCc1ccc2nc3nc(C)cc(C)c3c(N)c2c1
Cc1ccc(C)c(S(=O)(=O)/N=C2\C=C(NS(=O)(=O)c3ccccc3)C(=O)c3ccccc32)c1
Cc1ccn2c(-c3csc(NCc4ccco4)n3)c(C)nc2c1
CCCCC(=O)N(c1ccc(C(=O)O)cc1)c1nc(-c2ccc(Cl)cc2)c(CC)s1
CC(=O)c1ccc2c(c1)N(C)c1ccccc1S2
Cc1ccc2c(c1)N(C(=O)CCC(=O)Nc1ccccc1Br)CC(C)O2 (centres undefined)
OCC1(CCCc2ccccc2)CCN(Cc2cc(F)ccc2F)CC1
CC(C)c1ccc(S(=O)(=O)/N=C2\C=C(NS(=O)(=O)c3ccccc3)C(=O)c3ccccc32)cc1
Cc1cc(NCc2ccccc2)nc(N2CCOCC2)n1
CCOc1ccc(NC(=O)c2c[nH]n3c(=O)cc(C4CCN(C(=O)OC(C)(C)C)CC4)nc23)cc1
COCCn1c(SCc2cc(C(C)=O)ccc2OC)nc2cc(Cl)ccc2c1=O
CCc1cc(C(c2cccc(OC)c2)N2CCOCC2)c(NC(=O)c2ccccc2)s1 (centres undefined)
CC(=O)Nc1ccc(S(=O)(=O)NC2=C(N3CCN(Cc4ccccc4)CC3)C(=O)c3ccccc3C2=O)cc1
COc1ccc(C2=NN(C(=O)c3ccccc3)C(c3ccc(OC)c(OC)c3)C2)c(O)c1 (centres undefined)
COc1cccc(CNC(=O)CCC2CCCN(Cc3cc(Cl)ccc3O)C2)c1 (centres undefined)
Cc1c(CN2CCC(n3nccc3NC(=O)CCc3ccccc3)CC2)cnn1C
CCOC(=O)C(C)Sc1nc2c(c(=O)[nH]c(=O)n2C)n1Cc1ccc(Cl)cc1 (centres undefined)

System: transient receptor potential cation channel C4 beta (TRPC4), mouse
Test: activators of mouse TRPC4 channel, confirmation, cell-based, second round, Fluo4, HEK293 TRPC4beta/mu-opioid, 1 µM (AID 2461)
Settings: Fluo4 calcium fluorescence, at 1 µM

outcome, inactive:
CC(C)C(NC(=O)c1ccc(C(C)(C)C)cc1)C(=O)NCC(c1ccccc1)N(C)C (centres undefined)
CN(C)CCCN(C(=O)c1ccc(S(=O)(=O)N2CCCC2)cc1)c1nc2c(F)cc(F)cc2s1
CCC1CCCCN1CCN1C(=O)C2C(C(=O)Nc3ccc(OC)cc3)C3C=CC2(O3)C1C(=O)NC1CCCCC1 (centres undefined)
Cc1cc(Nc2ccc(C)c(C)c2)c2ccccc2n1
CCCc1nc2ccccc2n1Cc1ccccc1OC
CCCCOc1ccc(Nc2cc(Cl)ccc2C(=O)O)cn1
N#Cc1c(N)sc2c1CCCCCC2
Cc1cc(OCc2cc(C(=O)NCCN3CCCCC3CO)no2)cc(C)c1Cl (centres undefined)
Cc1cccc(C)c1-n1cccc1/C=C1\SC(=S)N(c2cccc(C(=O)O)c2)C1=O
Clc1ccc(COc2ccccc2CNCc2cccnc2)cc1
C=CCOc1ccc(C2CC(C)=NN2c2ccccc2)cc1 (centres undefined)
CCCCN=C(Nc1ccc(Cl)cc1)c1cccnc1
OCc1ccccc1CNCc1ccccc1
Cc1ccc(Nc2cc(C)nc3ccc(C)cc23)cc1
C=CCSc1nnc2n(-c3ccccc3OC)c(=O)c3c4c(sc3n12)CCC4
Cc1ccc(NC(=O)CN2CCc3ccccc3C2)cc1F
c1ccc(CN2CCN(Cc3c[nH]c4ccccc34)CC2)cc1
OCCNc1nc2ccccc2n1CCN1CCCCC1
COc1ccc(NC(=O)c2c[nH]n3c(=O)cc(C4CCN(C(=O)OC(C)(C)C)CC4)nc23)cc1Cl
CC1CCCN1CC#CC(O)(c1ccccc1)c1ccccc1 (centres undefined)
CCOC(=O)c1c(N)sc(C(O)(C(F)(F)F)C(F)(F)F)c1-c1ccccc1
CCCCN(Cc1ccccc1)C(=O)C1CCN(Cc2sccc2C)CC1
CCc1ccc2nc3nc(C)cc(C)c3c(N)c2c1
Cc1ccc(C)c(S(=O)(=O)/N=C2\C=C(NS(=O)(=O)c3ccccc3)C(=O)c3ccccc32)c1
Cc1ccn2c(-c3csc(NCc4ccco4)n3)c(C)nc2c1
CCCCC(=O)N(c1ccc(C(=O)O)cc1)c1nc(-c2ccc(Cl)cc2)c(CC)s1
CC(=O)c1ccc2c(c1)N(C)c1ccccc1S2
Cc1ccc2c(c1)N(C(=O)CCC(=O)Nc1ccccc1Br)CC(C)O2 (centres undefined)
OCC1(CCCc2ccccc2)CCN(Cc2cc(F)ccc2F)CC1
CC(C)c1ccc(S(=O)(=O)/N=C2\C=C(NS(=O)(=O)c3ccccc3)C(=O)c3ccccc32)cc1
Cc1cc(NCc2ccccc2)nc(N2CCOCC2)n1
CCOc1ccc(NC(=O)c2c[nH]n3c(=O)cc(C4CCN(C(=O)OC(C)(C)C)CC4)nc23)cc1
COCCn1c(SCc2cc(C(C)=O)ccc2OC)nc2cc(Cl)ccc2c1=O
CCc1cc(C(c2cccc(OC)c2)N2CCOCC2)c(NC(=O)c2ccccc2)s1 (centres undefined)
CC(=O)Nc1ccc(S(=O)(=O)NC2=C(N3CCN(Cc4ccccc4)CC3)C(=O)c3ccccc3C2=O)cc1
COc1ccc(C2=NN(C(=O)c3ccccc3)C(c3ccc(OC)c(OC)c3)C2)c(O)c1 (centres undefined)
COc1cccc(CNC(=O)CCC2CCCN(Cc3cc(Cl)ccc3O)C2)c1 (centres undefined)
Cc1c(CN2CCC(n3nccc3NC(=O)CCc3ccccc3)CC2)cnn1C
CCOC(=O)C(C)Sc1nc2c(c(=O)[nH]c(=O)n2C)n1Cc1ccc(Cl)cc1 (centres undefined)
